ChEMBL document CHEMBL4513216, “Probing the Open Global Health Chemical Diversity Library for Multistage-Active Starting Points for Next-Generation Antimalarials” (ACS Infect Dis, 2020)
Screen size: about 69,000 compounds; about 8,600 (12%) showed an effect of 50% or more. Only a selection was taken, and strong results are over-represented in it overall.

System: Plasmodium berghei
Test: Screen against P. berghei liver stage (PbLuc), transformed with Luciferase, at 10uM
Assay type: functional, HepG2
Details: tested at 10 uM

SMILES | INHIBITION [%]
CN(C)C(=O)c1n[nH]c2c1CN(CC1CCCCC1)C2 | 25.6
Cc1ncsc1CCC(=O)N(C)Cc1nc2ccccc2n1C | 14.6
Cc1noc(C)c1CN1CC[C@@H](OCC2CC2)[C@@H](Cc2ccccc2)C1 | 73.4
CC(Cn1ccnc1)NC(=O)NCCc1cccs1 (stereo not given) | -17.08
Cc1cc2c(=O)n3c(nc2s1)CCN(Cc1cncn1C)CC3 | 5.11
c1csc(CN2CCC3(CCCN(c4nncs4)C3)C2)n1 (stereo not given) | -79.8
NC(=O)[C@@H]1Cc2ccccc2CN1S(=O)(=O)N1CCCCC1 | 51
CCN1CC2(CC1=O)CN(C(=O)NC(C)C)CCN(C(=O)C(C)C)C2 (stereo not given) | 30.5
Cc1cccc(-c2nccn2C2CC(=O)N(C(C)C)C2)n1 (stereo not given) | 25.9
CNC(=O)CN1C(=O)CN(C(=O)COC)CCC(OC)c2ccccc21 (stereo not given) | 48.7
CS(=O)(=O)c1ccc(NCCC2CCCO2)c(S(C)(=O)=O)c1 (stereo not given) | 15.2
CCn1cc(NC(=O)NCC(C)N2CCCC2)cn1 (stereo not given) | 31.8
Cc1ncn(CCNC(=O)Nc2ccc(F)c(Cl)c2)c(=O)c1C | 20.9
CCc1noc(-c2cccc(C(=O)O)c2)n1 | -30
Nc1nccnc1C1CN(C(=O)c2ccnnc2)CCO1 (stereo not given) | 26.8
Fc1ccc(CN2CCO[C@H]3[C@H](Oc4ccccn4)CC[C@@H]32)cc1 | 61.5
O=C(NCCc1cc2nc(-c3ccncc3)ccn2n1)C1CCOCC1 | 17.14
CN(C)CCN1C2(CCN(Cc3nccs3)C2)c2ccccc2S1(=O)=O (stereo not given) | 80
CN(C)S(=O)(=O)N1CCC2(CCCN(Cc3ccc(F)cc3)C2=O)C1 (stereo not given) | 36.8
CC[C@H](Nc1nc(C(C)C)nc2c1cnn2C)c1ccccc1 | 53.6
COc1cccc(COCC(=O)N2CCCC(n3cncn3)C2)c1 (stereo not given) | -24.2
Cn1cnc2cc(C(=O)N3CCN(CCO)[C@@H]4CS(=O)(=O)C[C@@H]43)ccc21 | 73.6
Cc1noc(CN2Cc3ccccc3CC2c2nnc(C)o2)n1 (stereo not given) | 20.2
CC(=O)NCCNC(=O)CN1CCCCC1Cn1cncn1 (stereo not given) | -15.5
Nc1nccc(N2C[C@@H](CN3CCCCC3)[C@@H](CO)C2)n1 | -2.39
CC(=O)N1CCC2(CCN(C(=O)c3ccc(Cl)c(C(F)(F)F)c3)CC2)C1 | 51.2
COc1cc(C2SCC(=O)Nc3n[nH]cc32)cc(OC)c1O (stereo not given) | 60.7
CC(NCc1cccnc1)c1cc2c(cc1Br)OCCO2 (stereo not given) | 15

SMILES | INHIBITION [%]
COCC1COCCC12CCN(S(=O)(=O)c1ccccc1C)CC2 (stereo not given) | 48.4
CCC(C)(C)NC(=O)Cn1nnc(CN(C)C(=O)c2ccccc2)n1 | 29.6
CN(CC(N)=O)C(=O)c1cc(Cl)c(Cl)n1C | 8.4
Cc1ccc(CNCc2nnc3n2CC(C(F)(F)F)CC3)cc1 (stereo not given) | 45.1
CCc1cc(CNC(=O)N(C2CC2)C(C)c2ccco2)on1 (stereo not given) | 3.3
COc1c(CNCc2cccnc2N2CCN(C)CC2)c(C)nn1C | 51.3
CN(C)C(=O)COCc1nnc2n1CCN(Cc1ccsc1)C2 | 39.4
CC(C)c1cc(C(F)(F)F)n2nc(C3CCN(S(C)(=O)=O)C3)cc2n1 (stereo not given) | 43.05
COCc1nn(C(C)C)c2c1CCN(Cc1ccccn1)C2 | -18.4
Cc1nc(NCc2ccco2)nc2c1COCC21CCNC1 (stereo not given) | 55.5
CCSc1ncc(CN2CCN(c3nc(C)cnc3C)CC2)cn1 | -50.8
Cc1cc(C)n2c(CCCNS(=O)(=O)c3ccccc3)nnc2n1 | 34.6
COCC(=O)NCC1CCC(c2nnc(-c3ccncc3)o2)CC1 (stereo not given) | 13.7
Cc1cc(CN2C[C@@H](C)[C@@]3(CCN(C)C3=O)C2)oc1C | 65.9
Cc1ccc(-c2nnc(CNCCn3cc(C)cn3)o2)cc1 | 14.4
Cc1cc(NCCCc2c(C)noc2C)nc(N)n1 | 35
CCc1nc(C)ncc1C(=O)N1CC(=O)N(C)c2ccccc21 | 28.7
CCc1ccsc1C(=O)N1CCCN(Cc2nccn2CC)CC1 | 30.65
O=S(=O)(c1cn[nH]c1)N1CCCC1c1cc[nH]n1 (stereo not given) | -12.9
CCOC(=O)C1(Cc2cccc(Cl)c2)CCCN(Cc2ncc[nH]2)C1 (stereo not given) | 46.7
O=C(NC1CCN(C2CC2)C1)c1cn(-c2ccc(F)cc2)nn1 (stereo not given) | 14.3
COCC(NC1CSCCSC1)c1ccnn1C (stereo not given) | 31.2
CCn1c(CN(C)Cc2cnc(C)s2)nc2cc(F)ccc21 | -2.09
CC(O)CN1CCN(C(=O)c2cnn(-c3ccccc3Cl)c2)CC1 (stereo not given) | 32
CN(Cc1cnn(C)c1)C(=O)c1ccc(=O)n(C)n1 | -19.7
CC(C)CNC(=O)N1C[C@@H]2C[C@H](C(=O)NCc3ccccc3)[C@H](C1)O2 | -7.2
OCCCc1nncn1-c1cccc(C(F)(F)F)c1 | 33.4
